# The whole screen tested about 69,000 compounds, of which about 8,600 (12%) showed an effect of 50% or more. The list comes from a sample in which strong results are over-represented; it also holds similar structures and randomly drawn compounds.
# System: Plasmodium berghei
# Assay: Screen against P. berghei liver stage (PbLuc), transformed with Luciferase, at 10uM
# Format: functional, HepG2
# Conditions: tested at 10 uM
row,Compound,INHIBITION [%]
1,CCn1nc2c(cc1=O)CN(Cc1nc(-c3ccoc3)no1)CC2,42.1
2,COc1ccc(-c2ccc(C(=O)O)c(F)c2)c(F)c1,15.2
3,CN(CCN1CCN(c2ccccc2)CC1)C(=O)Nc1ccccn1,45.4
4,COC1COC2(CCN(Cc3ccc(Cl)cc3)CC2)C1 (centres undefined),19.5
5,COc1cc2c(cc1OC)C(=O)C(Sc1nnc(C)o1)C2 (centres undefined),27.5
6,CC(C)NC1CCN(CCc2ccc3c(c2)CCO3)CC1,35.1
7,O=C(c1cccc2ncccc12)N1CCCC(n2ccnc2)C1 (centres undefined),27.72
8,Cc1nnc(SCCCNC(=O)Cc2ccc3c(c2)OCO3)s1,40.9
9,COc1cc2c(nn1)CCN(Cc1noc(CC(C)C)n1)C2,17.4
10,CN(C)C(=O)c1cccnc1N1CCOC(c2ccc(Cl)cc2)C1 (centres undefined),55
11,CCc1ccccc1OC1CN(C(=O)c2ccnc(OC)c2)C1,61.1
12,O=C1CC(c2ccc(F)cc2)c2cnn(C3CCCC3)c2N1 (centres undefined),70.2
13,COc1ccc(N2CCN(CC(O)c3cc(C)ccc3C)CC2)cc1 (centres undefined),69.8
14,NCCc1cn(Cc2ccccn2)c2ccccc12,-18.2
15,c1cnn(Cc2cnc3n2CCN(CC2CCCCC2)C3)c1,59
16,O=C([C@@H](O)Cc1ccccc1)N1CCCn2cncc2C1,18.6
17,O=C(c1ccc(S(=O)(=O)N2CCSCC2)cc1)N1CCCCCC1,24.2
18,Cc1noc(C)c1CNC(=O)N1CCC(Cc2cnn(C)c2)C1 (centres undefined),20.2
19,CC(NCc1cnc(N2CCN(C)CC2)nc1)c1ccc(F)cc1 (centres undefined),26.5
20,CCc1noc(CN2CCN(C(=O)N(C)C)CC2)n1,-27.3
21,O=c1[nH]c2c(-c3ccccn3)nsc2c(=O)n1C1CCCCC1,9.41
22,Cc1nnc(CN2CCC(c3nc4cc(Cl)ccc4o3)CC2)n1C,-0.275
23,Cc1nc(C)n(CC2CCCN(CC(=O)Nc3ccncc3)C2)n1 (centres undefined),-0.15
24,COc1ccc(N2CCC(NC(=O)c3ccc(C#N)cc3)CC2)cc1,41.8
25,Cc1ccc(C)c(OC2CCN(C(=O)NCC(=O)N3CCCC3)CC2)c1,-29.5
26,O=C1CCC2(CCC(NCc3ccsc3)CC2)N1Cc1ccccc1 (centres undefined),29.7
27,CCn1cc(NC(=O)NCC(C)O)cn1 (centres undefined),13.1
28,Cc1nc(CCNC(=O)NCC(c2ccco2)N(C)C)cs1 (centres undefined),55.6
29,C[C@H]1CN(C(=O)c2cscn2)C[C@@]12CCN(c1ccsc1)C2=O,47.4

# Reference: ChEMBL document CHEMBL4513216, “Probing the Open Global Health Chemical Diversity Library for Multistage-Active Starting Points for Next-Generation Antimalarials” (ACS Infect Dis, 2020)
